Our source for the growth values is PubChem BioAssay (NCI).

This is part of a sample that, as a whole, favours compounds with a hit. Of some 83,000 tested, about 20% had one in any assay.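 Assay: single dose, 48 h. Readout: percent growth (0 = no net growth; negative = cell death). Active: <10.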 A number with no mark means an inactive call. Activity calls are given as the source filed them.

The assay relates to DU-145 prostate. The assay is described as follows: NCI-60 one-dose screen, 48 h (100 = growth as untreated, 0 = no growth, -100 = all killed). The note with it: 10 µM unless noted.
Turning to `CC(=O)c1c(C)[nH]c(-c2nc3ccc(N4CCN(C)CC4)cc3[nH]2)c1-c1ccc(N(C)C)cc1`, the growth is 63.9%.
The value for `CC(=O)c1c(C)[nH]c(-c2nc3ccc(N4CCN(C)CC4)cc3[nH]2)c1-c1ccc(OCC2CCOCC2)cc1` was 63.4%; that for `CC/C=C\C[C@H]1CC=C2C(=O)C=C[C@@H]2CC=CCCCC(=O)O[C@@H](CCCCC)CC=C2C(=O)C=C[C@@H]2CC=CCCCC(=O)O[C@@H](CCCCC)CC=C2C(=O)C=C[C@@H]2CC=CCCCC(=O)O[C@@H](CCCCC)CC=C2C(=O)C=C[C@@H]2CC=CCCCC(=O)O1` was 20.4% [7.9 µM].
Take `O=C1c2cccc3cccc(c23)C(=O)N1CC#Cc1ccc2c3c(cccc13)C(=O)N(CCN1CCNCC1)C2=O`: the growth was 99.5%.
As to `COc1ccc(NC(=O)c2ccc3c(c2)nc(-c2cc4ccccc4[nH]c2=O)n3-c2cc(C(C)(C)C)[nH]n2)cc1`, the growth was 103%.
Take `CC(=O)NC1=C(C#N)C(c2ccccc2Cl)c2c(ccc3ccccc23)O1` (stereo not drawn): the growth is 89.1%.
The result for `CC(C)(C)c1[nH]nc2c1C(c1cc3ccccc3[nH]c1=O)Nc1cc(C(=O)OCc3ccccc3)ccc1N2` (stereo not drawn) reads 65%.
The value for `CC1(C)C=CC[C@]2(C)[C@H]3CC[C@@H]4[C@H]5[C@H](C(=O)/C=C/c6cccnc6)CC[C@]5(CO)CC[C@@]4(C)[C@]3(C)CC[C@@H]12` was -94.2% (active); that for `CC1(C)[C@@H](O)CC[C@]2(C)[C@H]3CC[C@@H]4[C@H]5[C@H](C(=O)/C=C/c6ccc(C(F)(F)F)cc6)CC[C@]5(CO)CC[C@@]4(C)[C@]3(C)CC[C@@H]12` was 70.1%.
`N=C(N)c1ccc(S(N)(=O)=O)cc1`: the growth is 104%.
For `C=C(C)[C@@H]1CC[C@]2(C(=O)OC)CC[C@]3(C)[C@H](CC[C@@H]4[C@@](C)(CC/C(N)=N/O)[C@H](C(=C)C)CC[C@]43C)[C@@H]12`, the growth is 104%.
Take `COc1ccc(-c2nc3c(c(C)nn3-c3ccc(F)cc3)c(=O)[nH]2)cc1`: the growth was 85%.
The value for `CC1(C)C(=O)/C(=C\c2ccco2)C[C@]2(C)[C@H]3CC[C@@H]4[C@@H](C(=O)/C=C/c5ccco5)CC[C@@]4(C)[C@]3(C)CC[C@@H]12` was 75.2%.
The result for `CC1(C)CC[C@]2(C(=O)Nc3ccccn3)CC[C@]3(C)C(=CC[C@@H]4[C@@]5(C)C/C(=C/c6ccncc6)C(=O)C(C)(C)[C@@H]5CC[C@]43C)[C@@H]2C1` reads 33.9%; that for `Cc1csc(-c2ccc3c(c2)COC3(CCCN(C)C)c2ccc(F)cc2)c1` (stereo not drawn), 42.8%.
The result for `Cc1nc([P+](c2ccccc2)(c2ccccc2)c2ccccc2)c(Sc2sc(-c3ccccc3)nc2[P+](c2ccccc2)(c2ccccc2)c2ccccc2)o1` reads 19.7%.
On to `O=C(O[C@@H]1Cc2c(O)cc(O)cc2O[C@@H]1c1cc(O)c(O)c(O)c1)c1cc(O)c2c(c1)OCO2`, for which the growth was 99.7%.
The value for `Fc1ccc2c(c1)c(-c1nc(-c3c[nH]c4ncccc34)cs1)cn2CCCN1CCCCC1` was 66.7%; that for `O=P(O)(c1ccccc1)c1ccccc1I` was 109%.
Take `COc1ccc(/C=C(\C#N)c2cc3ccccc3n2S(C)(=O)=O)cc1`: the growth is 98.2%.
For `CN1CCN(CCOc2ccc(-c3cnc4c(-c5cccc(F)c5)cnn4c3)cc2)CC1`, the growth was 71.8%.
The result for `Cc1ccc2oc(=O)cc(-c3sc(N4CCCCC4)nc3-c3ccccc3)c2c1` reads 98.5%; that for `Cc1ccnc2c(OCc3ccccc3)cccc12`, 97.1%; that for `N#CC1=C(N)Oc2ccc3ccccc3c2C1c1ccccc1` (stereo not drawn), 51.2%.
Turning to `CN(C)CCCCC(C(=O)CBr)(c1ccccc1)c1ccccc1`, the growth is 31%.
The value for `CC(=O)O[C@H]1CC[C@]2(C)[C@H]3CC=C4[C@@H]5[C@H](C)[C@@H](C)CC[C@]5(C(=O)NCCNCCNCCN)CC[C@@]4(C)[C@]3(C)CC[C@H]2C1(C)C` was 89.8%; that for `Cc1ccc(S(=O)(=O)Nc2ccc(-c3cc(-c4cccc(F)c4)c(C#N)c(N)n3)cc2)cc1` was 49.4%; that for `O=C1/C(=C\c2ccc(Br)o2)SC(=S)N1CCc1ccc(O)cc1` was 43%.
For the compound `CN(C)c1ccc(-c2ccc(-c3ccc(C(=N)N)c(F)c3)s2)cc1`, the growth is -93.7% (active).
The result for `Cc1ccc(S(=O)(=O)Nc2ccc(-c3cc(-c4cccc(F)c4)c(C#N)c(=O)[nH]3)cc2)cc1` reads 84%; that for `O=C1CN(c2ccccc2)C(=O)C1C(=O)Nc1ccc(Cl)c(Cl)c1` (stereo not drawn), 38.9% [100 µM]; that for `CN(C)CCCC1(c2ccc(F)cc2)OCc2cc(-c3ccc(C(F)(F)F)nc3)ccc21` (stereo not drawn), 83.6%.
The value for `Fc1ccc(Nc2nnc(-c3ccc(Cl)cc3)o2)cc1` was 107%; that for `C=C(C)[C@@H]1CC[C@]2(/C=N/Nc3ccncc3)CC[C@]3(C)[C@H](CC[C@@H]4[C@@]5(C)CCCNC(C)(C)[C@@H]5CC[C@]43C)[C@@H]12` was 95.7%.
The value for `O=C1c2ccccc2NC(c2cn(-c3ccccc3)nc2-c2cccs2)N1Cc1ccccc1` (stereo not drawn) was 97.6%.
With `Cc1cccc(C)c1NCc1nc(-c2ccccc2)n[nH]1`, the growth was 106%.
`NC(N)=N/N=C/c1ccc(-c2ccc(-c3ccc(Cl)cn3)s2)cc1`: the growth was 94.4%.
As to `CCOC(=O)C1OC1(c1ccccc1)c1ccccc1` (stereo not drawn), the growth is 108%.
